Pf growth 96h – Primary qHTS for delayed death inhibitors of the malarial parasite plastid, 96 hour incubation; hit rate 6.9% among 320,000; AID 504834, 2011; Potency, µM (top dose mostly 28.7 µM), inactives show at the highest dose activity change, negative = inhibition, hits mostly inhibitors; P. falciparum luciferase reporter growth, 96 h; note: potency is the fitted concentration of half-maximal effect; % is set by controls: 0 for no effect and ±100 for the full control effect
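Delayed-death screen, second-generation endpoint: infected erythrocytes, 2% hematocrit, 0.05% parasitemia final; 96 hours at 37 C, 5% CO2; luciferase detection reagent; luminescence decrease equals reduced growth.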
MARV entry inh – qHTS for inhibitors of binding or entry into cells for Marburg Virus. Marburg virus pseudotyped entry inhibition, cell reporter. Potency, µM (series often up to 37.8 µM), inactives show at the highest dose activity change, negative = inhibition, actives largely listed as inhibitors. hit rate 1.8% among 300,000; calls by dose curve; tested in HEK293 cells; note: potency is the fitted concentration of half-maximal effect; % is set by controls: 0 for no effect and ±100 for the full control effect
Shiga inhibitor – A qHTS for Small Molecule Inhibitors of Shiga Toxin; Vero cells, Shiga toxin protein synthesis inhibition reporter; inhibition, % at 38.7 µM; hit rate 9.2% among 290,000; AID 2315, 2010; in the data active = inhibition mostly above about 28%, no sharp cut-off; inactive = mostly below about 43%; note: 0% is about no effect
Lassa entry inh – qHTS for Inhibitors of binding or entry into cells for Lassa Virus. hit rate 1.2% among 300,000. Potency, µM (titrated, usually from 37.9 µM), inactives show at the highest dose activity change, negative = inhibition, most hits filed as inhibitors. Lassa virus pseudotype entry inhibition, cell reporter; calls by dose curve; tested in HEK293 cells; note: potency is the fitted concentration of half-maximal effect; % is set by controls: 0 for no effect and ±100 for the full control effect; nearly all actives have a fitted effect of over 50% in size
Pf growth 48h – Primary qHTS for delayed death inhibitors of the malarial parasite plastid, 48 hour incubation. hit rate 5.9% among 310,000. P. falciparum luciferase growth in erythrocytes, 48 h. Potency, µM (top dose mostly 28.7 µM), inactives show at the highest dose activity change, negative = inhibition, usual class: inhibitors; note: potency is the fitted concentration of half-maximal effect; % is set by controls: 0 for no effect and ±100 for the full control effect
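Compounds are pin-transferred into medium, infected erythrocytes (2% hematocrit, 0.1% parasitemia final) are added, and plates sit one parasite generation at 37 C in 5% CO2. Detection reagent is then added and luminescence measured.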
Cycloheximide cs – Cycloheximide Counterscreen for Small Molecule Inhibitors of Shiga Toxin; cell reporter, cycloheximide protein synthesis inhibition counterscreen; max response, %; hit rate 12% among 300,000; in the data active = max response mostly above about 13%, no sharp cut-off; inactive = mostly below about 14%; note: read at 38.3 µM for the half of the compounds with a filed dose; 0% is about no effect
An asterisk follows results filed as active; ? = inconclusive; . = no result shown; ! = not active in a repeat; [ ] = remark or other dose. Only some compounds are listed: those with a hit (about 19% of all), similar ones and a draw of the others. Unless noted, calls come from the whole dose curve; as a rule, active = well fitted inhibition curve with a large enough effect; inconclusive = small, poorly fitted or top-dose-only effect, or another doubt; inactive = no such curve, though single readings can be large or run the other way.

SMILES	Pf growth 96h	MARV entry inh	Shiga inhibitor	Lassa entry inh	Pf growth 48h	Cycloheximide cs
Cc1ccc(OC(=O)c2ccc(Br)o2)cc1	7.9%	-2.1%	-4.1	0.3%	9.5%	2.6
NC(=O)CC1C(=O)N(c2ccccc2)C(=S)N1NC(=O)c1ccccc1 (centres undefined)	305.2%	?	32.4	-1.1%[46.1 µM]	165.9%	26.6*
CC1CCCCN1C(=O)CSc1nc(-c2ccccc2)cn1N (centres undefined)	47.0%	-7.1%	46.4*	?	76.9%	24.9*
CSc1ccc(CN2CCC(CO)(Cc3ccc(Cl)cc3)CC2)cc1	?	?	17.5	12.6µM*	0.0%	-2.0
CCn1ccnc1CN(C)Cc1cn(-c2ccccc2)nc1-c1ccc(OC)cc1F	?	10µM*	23.6	?	0.0%	5.5
CC(NC(=O)c1ccco1)C(=O)Nc1nccs1 (centres undefined)	.	-9.5%	.	8.5%	.	.
Cn1c(=O)c2c(nc(CN3CCC(C(N)=O)CC3)n2Cc2ccccc2Cl)n(C)c1=O	?	-1.3%	1.8	17.7%	4.3%	-2.6
COc1ccc(C2(C(=O)N3CCC(n4nc(-c5ccccc5)oc4=O)CC3)CC2)cc1	-8.1%	24.1%[46.1 µM]	14.1	?	?	-0.7
COc1ccc(OC)c(NC(=O)c2nc3ccccc3s2)c1	36.8%	?	44.3	-21.4%	67.6%	31.4*
O=C(Nc1ccc(Cc2ccncc2)cc1)c1ccc(S(=O)(=O)N2CCOCC2)cc1	36.4%	?	-13.0	?	?	-2.6
COc1ccccc1C(=O)NNC(=O)c1ccc(C)cc1	-76.7%	6.8%	31.8	14.2%	62.3%	20.4*
O/N=C/c1ccccc1OCc1ccccc1F	154.8%	10.2%	37.8*	5.3%	30.8%	25.8*
O=C(Nc1ccc(Cl)cc1Cl)C1CCC(=O)N1Cc1ccccc1Cl (centres undefined)	8.28µM*	-4.6%	-18.2	4.9%	?	-2.9
CCOc1ccc(N(C)C(=O)C2CCN(S(=O)(=O)c3ccc4c(c3)CCCN4C(C)=O)CC2)cc1	.	.	.	-0.7%[46.1 µM]	.	.
CCCCCCc1cc2cc(S(=O)(=O)c3ccc(C)cc3)c(=O)oc2cc1O	19.8%	11.5%	-12.9	13.8%	16.1%	-3.3
COc1ccccc1C(CNC(=O)c1ccco1)N1CCCC1 (centres undefined)	20.1%	.	.	.	-7.7%	.
CC(=O)N1CCc2cc(S(=O)(=O)NCCC(=O)Nc3cccc(C)c3C)ccc21	3.7µM*	8.0%[46.1 µM]	-30.2	3.5%	?	13.4
O=C(Cc1c[nH]c2ccccc12)Nc1nccs1	-1.4%	-7.5%[46.1 µM]	20.6	8.7%	3.9%	13.4
CN(CC(=O)NCc1ccc(Cl)cc1)S(=O)(=O)c1cccc2cccnc12	50.2%	.	1.0	.	.	-7.0
Cc1cc(C)n(CC(O)COc2ccc3ccccc3c2)n1 (centres undefined)	23.6%	1.9%[46.1 µM]	46.4*	3.8%	70.0%	26.0*
Cc1cccc(C)c1OCc1nc2ccccc2c(=O)n1/N=C/c1c[nH]c2ccccc12	-101.0%	?	5.9	2.51µM*	?	1.4
COc1cc(C2c3c(oc4ccc(F)cc4c3=O)C(=O)N2c2nc(C)c(C)s2)cc(OC)c1OC (centres undefined)	.	?	.	-6.4%[46.1 µM]	.	.
O=C(OCC(=O)N(Cc1ccccc1)Cc1ccccc1)c1ccccc1NCCO	-18.5%	?	.	0.4%	?	.
Nc1nc(CSc2nc3ccccc3[nH]2)cs1	25.3%	?	47.1*	-2.1%	117.9%	25.2*
CCCC(=O)Nc1ccc(-c2csc(-c3cccnc3)n2)cc1	-7.8%	-28.5%	44.0	4.9%	-20.0%	11.1
SMILES	Pf growth 96h	MARV entry inh	Shiga inhibitor	Lassa entry inh	Pf growth 48h	Cycloheximide cs
Cn1c(/C=C/c2ccc([N+](=O)[O-])o2)nc2ccccc2c1=O	?	?	19.0	2.82µM*	?	0.9
Nn1c(SCC(=O)Nc2ccc(F)cc2F)nnc1-c1cccnc1	?	21.9%	41.5	7.1%	48.9%	25.4*
NC(=O)[C@H]1CC2(CC(c3cccc(NC(=O)COc4ccc(Cl)cc4)c3)=NO2)CN1C(=O)c1ccc(Cl)cc1 (some centres undefined)	?	.	15.8	.	13.1µM*	7.3
c1cncc(-c2nc3ccccc3o2)c1	?	-1.3%	39.5	-0.7%	47.3%	20.9*
CCN(CC)C(=O)COc1ccc2oc(-c3ccco3)cc(=O)c2c1	?	6.0%	31.5	1.6%	?	19.2*
CN(CC(=O)NCc1ccco1)CC(=O)Nc1ccc(F)c(F)c1F	.	1.8%[46.1 µM]	.	9.8%[46.1 µM]	.	.
O=C(C[n+]1ccccc1)Nc1ccccc1C(F)(F)F	?	.	-5.9	.	5.8%	8.7

Screening results: PubChem, National Center for Advancing Translational Sciences (NCATS)
